# According to PubChem BioAssay (Tox21):
# Results filed as inconclusive are left out. Unmarked numbers belong to inactive results. Calls come from the whole dose curve.
# Assay: qHTS assay to identify small molecule agonists of the AP-1 signaling pathway - cell viability counter screen (AID 1159525); note: nearly all actives have a fitted effect of over 55% in size
# Conditions: ME-180 (cervical carcinoma) AP-1-bla cells viability, ATP luminescence, 5 h; series mostly up to 76.8 µM; viability change, negative = cytotoxic: at the top concentration
# Source text: National Center for Advancing Translational Sciences [NCATS]
# NIH Chemical Genomics Center [NCGC]
# U.S. Environmental Protection Agency [EPA]
# National Institutes of Environmental Health Sciences [NIEHS]
# National Toxicology Program [NTP]
# U.S. Food and Drug Administration [FDA]
# Activator protein-1 (AP-1), a transcription factor, plays an important role in tumor genesis by regulating genes involved in cell proliferation, differentiation, apoptosis, and angiogenesis. AP-1 activity is induced by a complex network of signaling pathways that involves extracellular signals, such as growth factors. The AP-1 protein complex formed from c-Fos and c-Jun binding to the AP-1 response element results in transcriptional activation of genes containing such elements within their promoter.
# Low molecular weight molecules have been discovered and developed to modulate various components of these signaling pathways, for example, MAP kinase inhibitors. However, many points of pathway modulation remain untested due to the lack of chemical probes making this signaling locus of general interest.
# Using a beta-lactamase reporter-gene under control of the AP-1 response element, a cell-based assay [CellSensor(TM) AP-1-bla ME-180 developed by Invitrogen Corp.] was used to measure EGF-induced signaling. The Tox21 10K library compounds were measured for their ability to positively modulate the action of EC50 EGF on reporter gene activity. Compounds were screened in a 15-pt titration series in 1536-well format. The cytotoxicity of the Tox21 compound library against this cell line was tested in parallel by measuring the intra cellular ATP content in the same wells.
# Tox21 Assay Protocol Summary:
# 2500 cells/5uL in Opti-MEM medium containing 0.5% dialyzed FBS, 0.1 mM NEAA, 1 mM sodium pyruvate and 10 mM HEPES was dispensed into 1536-well black wall/clear bottom plates using a Multidrop dispenser and cells were cultured at 37 degrees Celsius overnight. Next day 23 nL of compounds dissolved in DMSO, positive controls or DMSO were delivered to each well using a pin tool. The plates were incubated at 37 degrees Celsius for 5 hours. 1 uL of LiveBLAzerTM B/G FRET substrate (Solution A+B+C+D) was added to each well using a Flying Reagent Dispenser. After incubated at room temperature for 2.5 hours the plates were measured on an EnVision plate reader at Excitation 405nm, Emission1=460nm and Emission 2=530nm. The %Activity was determined from the ratio of 460nm/530nm.
# After the plates were read for Beta-Lactamase assay on Envision; 3 ul Cell Titer Glo (Promega) was added to measure the cytotoxicity and the plates were then incubated at RT in dark for 30 min. The luminescence was read on ViewLux (Perkin Elmer, Shelton, CT) using 6 sec exposure. ViewLux data was expressed as relative luminescence units.
# For primary data analysis, raw plate reads for each titration point were first normalized relative to […] EGF control (100%) and DMSO only wells (basal, 0%).
# For primary data analysis for viability assay, raw plate reads for each titration point were first normalized Tetra n-octyl ammonium bromide control (-100%) and DMSO (control, 100%).
row,Compound,"viability change, negative = cytotoxic"
1,N=C(N)c1ccccc1,4.91%
2,CC(C)(O)C(=O)c1ccccc1,1.06%
3,O=C[C@H](O)[C@@H](O)[C@H](O)[C@H](O)CO,-2.81%
4,NC(=O)c1ccc(N)cc1,0.293%
5,CCCCCCCCCCCCN(CCCCCCCCCCCC)CCCCCCCCCCCC,-4.49%
6,CO[C@]12C[C@@H](COC(=O)c3cncc(Br)c3)CN(C)[C@@H]1Cc1cn(C)c3cccc2c13,-7.25% [at 35.3 µM]
7,Cc1sccc1Br,11.9% [at 35.3 µM]
8,CCCC(=O)O[C@]1(C(=O)CO)CC[C@H]2[C@@H]3CCC4=CC(=O)CC[C@]4(C)[C@H]3[C@@H](O)C[C@@]21C,-4.21% [at 35.3 µM]
9,N#Cc1ccc(C2CCCc3cncn32)cc1 (stereo not given),-5.19% [at 35.3 µM]
10,N=c1nc(N2CCCCC2)cc(N)n1O,6.28% [at 35.3 µM]
11,CCCCC(CC)COC(=O)c1ccccc1O (stereo not given),-2.02% [at 35.3 µM]
12,Nc1nc2c(ncn2COC(CO)CO)c(=O)[nH]1,0.421% [at 35.3 µM]
13,COC(=O)c1c(Cl)c(Cl)c(C(=O)OC)c(Cl)c1Cl,-12.3%
14,O=C1CCCN1C1CCCCC1,6.01%
15,CCc1nccnc1CC,-1.96% [at 15.8 µM]
16,COc1ccc2c(c1)CCCC2=O,-0.467% [at 35.3 µM]
17,CCOC(=O)c1c(C)n(C)c2ccc(O)cc12,7.98% [at 35.3 µM]
18,C=CCCCCCCCCC=O,2.4%
19,N[C@H](C(=O)O)c1ccc(O)cc1,10.2% [at 15.8 µM]
20,CC(C)c1cc2c(cc1S(=O)(=O)O)[C@@]1(C)CCC[C@@](C)(C(=O)O)[C@@H]1CC2,0.337% [at 35.3 µM]

row,Compound,"viability change, negative = cytotoxic"
1,CC(=O)Nc1c(I)cc(I)c(C(=O)O)c1I,3.41% [at 35.3 µM]
2,C=C(C)CS(=O)(=O)O,-1.15%
3,OCCCC1CCCCC1,2.97%
4,CC(C)NCCCC1(C(N)=O)c2ccccc2-c2ccccc21,-5.93% [at 35.3 µM]
5,C1CN(CCOCCN2CCOCC2)CCO1,2.53%
6,CCOC(=O)CCC(C)=O,0.853%
7,COc1cc(C(=O)N2CCCCCCC2)cc(OC)c1OC,-0.667% [at 35.3 µM]
8,NC(=O)c1cn(Cc2c(F)cccc2F)nn1,-0.944% [at 35.3 µM]
9,CC(C)CCCC(C)N (stereo not given),-9.59% [at 35.3 µM]
10,N=C(N)c1ccc2cc(OC(=O)c3ccc(N=C(N)N)cc3)ccc2c1,2.33% [at 35.3 µM]
11,CC(=O)N(CC(O)CO)c1c(I)c(C(=O)NCCO)c(I)c(C(=O)NCC(O)CO)c1I (stereo not given),3.9% [at 35.3 µM]
12,NCCc1cnc[nH]1,5% [at 35.3 µM]
13,O=C(CCCN1CCN(c2ccccn2)CC1)c1ccc(F)cc1,-10% [at 35.3 µM]
14,CCC(C)C1CCCCC1=O (stereo not given),-0.874%
15,NC(=O)COCCN1CCN(C(c2ccccc2)c2ccc(Cl)cc2)CC1 (stereo not given),-1.13% [at 35.3 µM]
16,NC(CSCC(=O)O)C(=O)O (stereo not given),3.42% [at 35.3 µM]
17,CC1=CC(C)C(C=O)CC1 (stereo not given),-4.61%
18,O=C(O)CNC(=O)c1ccc([N+](=O)[O-])cc1,1.1%
19,NS(=O)(=O)c1cc(C(=O)NN2C[C@H]3[C@H]4CCC(C4)[C@H]3C2)ccc1Cl,0.45% [at 35.3 µM]
20,c1ccc([C@H]2CN3CCSC3=N2)cc1,-0.0736% [at 35.3 µM]
